Experimental data as given in PubChem BioAssay (NCATS).
Where “and” joins values, the source holds several entries; their conditions need not be identical. Equal values may be shown once. Results filed as inconclusive are left out. Some compounds were tested as several samples or in several runs, with calls that do not always agree. Calls of active or inactive are those of the source. Unless noted, the call rests on the fitted dose curve; in most records, active means well fitted curve in the direction sought with a large enough effect; inconclusive means small, poorly fitted or top-dose-only effect, or another doubt; inactive means no such curve, though single readings can be large; an effect the other way counts as inactive or inconclusive.

Experiments:
[1] = Drug repurposing screens with cells derived from glioblastoma tumor samples (AID 1345199); details: GBM patient neurospheres viability, ATP luminescence, 48 h; further: on the % scale 0 is the no-effect control and ±100 the full control effect; nearly all actives have a fitted effect of over 40% in size
Procedure, shortened: (§1)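 Primary testing used CD133+ neurospheres from four GBM patients, seven concentrations, 48 h exposure and ATP-based viability; confirmation added three slower-growing patient lines.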

astro = control astrocytes; experiment: as above; details: viability, ATP luminescence, 48 h; series mostly up to 45.9 µM
Procedure, shortened: as §1

[2] = target: Nuclear receptor subfamily 1 group I member 2 (Rattus norvegicus) (UniProt Q9R1A7); experiment: qHTS assay for small molecule activators of the rat pregnane X receptor (rPXR) signaling pathway (AID 651751; call rule not given here; further: 0% is about no effect); details: rPXR reporter cells, luciferase (One-Glo), 24 h
Sequence of Nuclear receptor subfamily 1 group I member 2 (Rattus norvegicus) (Q9R1A7 whole entry, looked up): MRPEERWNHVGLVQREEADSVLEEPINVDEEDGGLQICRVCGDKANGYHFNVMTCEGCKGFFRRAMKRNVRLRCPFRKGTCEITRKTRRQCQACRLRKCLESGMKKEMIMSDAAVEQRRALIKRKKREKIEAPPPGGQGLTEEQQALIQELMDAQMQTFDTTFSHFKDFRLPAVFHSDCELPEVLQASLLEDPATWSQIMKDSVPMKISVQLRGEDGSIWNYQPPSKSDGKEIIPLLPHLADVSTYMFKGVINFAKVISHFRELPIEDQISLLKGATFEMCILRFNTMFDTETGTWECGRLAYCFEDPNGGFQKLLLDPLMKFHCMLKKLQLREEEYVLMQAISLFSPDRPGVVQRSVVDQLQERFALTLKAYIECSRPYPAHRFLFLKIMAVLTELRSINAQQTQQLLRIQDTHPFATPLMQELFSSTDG

[3] = qHTS assay for small molecule activators of the human pregnane X receptor (PXR) signaling pathway (AID 720659; call rule not given here; further: 0% is about no effect); details: DPX-2 HepG2 CYP3A4-luciferase, 24 h; series mostly up to 92.3 µM
[4] = qHTS assay to identify inhibitors of the type 1 interferon - major histocompatibility complex class I in skeletal muscle: Counter screen cell viability and HiBit confirmation (AID 1347412); details: iHSKM muscle cells + IFN-b, HiBiT or CellTiter-Glo, 24 h; Viability; at 45.9 µM (top of the series); further: on the % scale 0 is the no-effect control and ±100 the full control effect; nearly all actives have a fitted effect of over 60% in size
Procedure, shortened: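 CRISPR HLA-B*08:01-HiBit immortalized human myoblasts (C25cl48) stimulated with 4 ng/ml IFN-beta and compounds (12-point 1:3, top 46 uM final) for 24 h at 37 C. Duplicate plates read by HiBit lytic luminescence or CellTiter Glo ATP.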

[5] = at 45.9 µM (top of the series), tumour line B
[6] = at 45.9 µM (top of the series), tumour line D
[7] = at 46 µM (top of the series), tumour line A
[8] = at 46.1 µM (top of the series), tumour line C

O=C(O)COc1ccc(C(=O)c2cccs2)c(Cl)c1Cl
inactive: activity, negative = cell killing [1, 5] -12.4% and -10% | activity, negative = cell killing [1, 6] -10.2% and 1.54% | activity, negative = cell killing [1, 7] -22.1% and -29.6% | activity, negative = cell killing [1, 8] -20.3% and -8.25% | Potency (astro)

Oc1ccccc1O
inactive: max response [2] 2.32% | outcome [3]

N#C/C(=C\c1ccc(-c2cc(Cl)ccc2Cl)o1)C(=O)Nc1cccc2ncccc12
inactive: activity change, negative = inhibition [4] -18.8%

CO/N=C(\C(=O)N[C@@H]1C(=O)N2C(C(=O)O)=C(COC(C)=O)CS[C@H]12)c1csc(N)n1 (stereo in doubt)
inactive: activity, negative = cell killing [1, 5] -12.2% | activity, negative = cell killing [1, 6] 9.74% | activity, negative = cell killing [1, 7] -20.5% | activity, negative = cell killing [1, 8] -2.27% | Potency (astro)

CN1CCC[C@H]1c1cccnc1
inactive: max response [2] 4.53% and 0.248% | outcome [3]

CC1(C)C[C@@H]1C(=O)N/C(=C\CCCCSC[C@H](N)C(=O)O)C(=O)O
inactive: activity, negative = cell killing [1, 5] -13% and -12.1% | activity, negative = cell killing [1, 6] 1.02% and -4.66% | activity, negative = cell killing [1, 7] -10.2% and -10.8% | activity, negative = cell killing [1, 8] -10.6% and -17.9%

C=C(Nc1ccc(OCC)cc1)Nc1ccc(OCC)cc1
inactive: activity, negative = cell killing [1, 6] -18.8% | activity, negative = cell killing [1, 8] -12.9% | Potency (astro)

O=C(NOCC1CC1)c1cc(Br)c(F)c(F)c1Nc1ccc(I)cc1Cl
inactive: activity change, negative = inhibition [4] -18.5%

CC(C)Cc1ccc([C@H](C)C(=O)O)cc1
inactive: activity, negative = cell killing [1, 5] 4.71% | activity, negative = cell killing [1, 6] 0.88% | activity, negative = cell killing [1, 7] -14% | activity, negative = cell killing [1, 8] 8.55%
